This test concerns the target Probable ATP-dependent RNA helicase DDX23 (UniProt Q9BUQ8). Kind of test: cross-link between two proteins; cross-linking mass spectrometry; other.
Probable ATP-dependent RNA helicase DDX23, sequence (Q9BUQ8 whole entry): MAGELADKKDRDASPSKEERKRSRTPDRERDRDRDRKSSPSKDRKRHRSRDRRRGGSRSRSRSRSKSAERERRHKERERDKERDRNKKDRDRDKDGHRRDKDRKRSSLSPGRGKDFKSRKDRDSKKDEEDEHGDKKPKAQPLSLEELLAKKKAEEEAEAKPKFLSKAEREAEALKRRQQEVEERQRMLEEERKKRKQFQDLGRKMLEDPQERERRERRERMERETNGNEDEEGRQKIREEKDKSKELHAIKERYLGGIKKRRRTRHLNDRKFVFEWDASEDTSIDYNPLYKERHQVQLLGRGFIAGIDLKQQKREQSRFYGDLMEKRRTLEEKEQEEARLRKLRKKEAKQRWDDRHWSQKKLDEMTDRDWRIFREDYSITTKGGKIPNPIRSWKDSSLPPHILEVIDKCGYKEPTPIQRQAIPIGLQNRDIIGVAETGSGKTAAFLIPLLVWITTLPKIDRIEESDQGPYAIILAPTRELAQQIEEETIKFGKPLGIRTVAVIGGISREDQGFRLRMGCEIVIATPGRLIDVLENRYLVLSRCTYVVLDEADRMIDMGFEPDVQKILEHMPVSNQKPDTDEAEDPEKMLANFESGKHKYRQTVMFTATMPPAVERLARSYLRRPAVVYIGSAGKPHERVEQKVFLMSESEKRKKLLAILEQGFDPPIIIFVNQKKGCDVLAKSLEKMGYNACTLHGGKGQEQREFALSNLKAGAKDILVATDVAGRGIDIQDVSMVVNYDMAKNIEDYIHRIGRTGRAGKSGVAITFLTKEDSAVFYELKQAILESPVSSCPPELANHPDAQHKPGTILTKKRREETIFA
For “U5 small nuclear ribonucleoprotein 200 kDa helicase, O75643”, the “listed as a hit” value is “yes”.

Turning to Pre-mRNA-processing factor 6, O94906, the “listed as a hit” value was “yes”.

For the substance “116 kDa U5 small nuclear ribonucleoprotein component, Q15029”, the “listed as a hit” value was “yes”.

As for “U4/U6.U5 tri-snRNP-associated protein 1, O43290”, the “listed as a hit” value is reported as “yes”.

The record behind these values is article PMC10954555.
